# PubChem BioAssay AID1259325 (C. David Weaver Laboratory, Vanderbilt University, 2017)
# The whole screen tested about 63,000 compounds, of which about 30 (0.05%) were called active. How the calls were made is not given here. Only a sample is shown.
# Target: G protein-activated inward rectifier potassium channel 2 (Homo sapiens) (UniProt P48051)
# Assay: opens human GIRK2 potassium channels (AID 1259325)
# Conditions: HEK293-GIRK2 thallium flux, Thallos fluorescence, MPD
# G protein-activated inward rectifier potassium channel 2 (Homo sapiens), sequence (P48051 whole entry, looked up): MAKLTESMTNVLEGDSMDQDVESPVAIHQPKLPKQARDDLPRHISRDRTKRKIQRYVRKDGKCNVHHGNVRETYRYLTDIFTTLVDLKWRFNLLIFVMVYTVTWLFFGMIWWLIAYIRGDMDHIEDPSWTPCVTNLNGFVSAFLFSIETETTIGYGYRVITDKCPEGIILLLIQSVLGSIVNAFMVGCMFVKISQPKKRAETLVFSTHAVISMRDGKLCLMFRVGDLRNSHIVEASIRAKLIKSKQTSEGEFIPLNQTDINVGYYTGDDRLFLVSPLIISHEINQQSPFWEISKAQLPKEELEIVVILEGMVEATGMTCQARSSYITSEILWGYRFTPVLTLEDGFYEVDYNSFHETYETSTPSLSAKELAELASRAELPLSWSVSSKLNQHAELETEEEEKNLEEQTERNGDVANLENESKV
row,SMILES,outcome
1,COc1ccccc1N1CCN(CC(=O)N2CCN(S(C)(=O)=O)CC2)C1=O,inactive
2,COc1ccccc1NC(=O)CN1N=NC2C(=O)N(c3ccc(F)c(F)c3)C(=O)C21 (centres undefined),inactive
3,CCOc1ccc(C2C(C(=O)c3sc(C)nc3C)=C(O)C(=O)N2CCCN(C)C)cc1 (centres undefined),inactive
4,CN(C)C(CNC(=O)C1c2ccccc2Oc2ccccc21)c1cccn1C (centres undefined),inactive
5,CCCN(C)c1nccn2c(=O)n(CC(=O)Nc3cccc(CC)c3)nc12,inactive
6,CCOC(=O)c1ccc(NC(=O)Cn2ccn(Cc3ccc(Cl)cc3)c(=O)c2=O)cc1,inactive
7,Cc1nc(C)c(-c2ccc(=O)n(CCNC(=O)C3CCN(S(C)(=O)=O)CC3)n2)s1,inactive
8,O=C(c1ccc2c(c1)OCO2)N1CCC(CSc2ccccn2)CC1,inactive
9,COc1ccc(S(=O)(=O)N2CCCOC2CNC(=O)C(=O)NCc2ccc(C)cc2)cc1OC (centres undefined),inactive
10,Cn1c(=O)n(CCc2ccccc2)c(=O)c2c(N3CCN(C(=O)c4ccco4)CC3)ccnc21,inactive
11,COc1cccc(CSc2nc(C)c(CC(=O)NCc3cccs3)c(=O)[nH]2)c1,inactive
12,COc1ccc(NC(=O)CSc2nnc(C3CC(=O)N(c4ccc(C)cc4)C3)o2)cc1 (centres undefined),inactive
13,O=C(O)CCC/C=C\C[C@@H]1C(/C=C/[C@@H](O)COc2cccc(C(F)(F)F)c2)[C@H](O)C[C@@H]1O (some centres undefined),inactive
14,O=C(CSc1ccc(-c2nc(-c3ccccc3)no2)cn1)NCc1ccc2c(c1)OCO2,inactive
15,CCCNC(=O)Cn1nc2c(c1NC(=O)COc1ccccc1F)CSC2,inactive
16,O=C(COc1ccc(Cl)cc1)Nc1ccc(N2CCCCS2(=O)=O)cc1,inactive
17,O=C1CC(C(=O)Nc2ccccc2Cl)n2c(nc3ccccc32)N1 (centres undefined),inactive
18,COCCNC(=O)c1[nH]c2ccccc2c1NC(=O)c1cccc(C)c1,inactive
19,COc1cc(/C=C2\Oc3c4c(cc(C)c3C2=O)OCN(C2CC2)C4)cc(OC)c1OC,inactive
20,CCc1ccc(NC(=O)NCCNc2cc(Nc3ccccn3)ncn2)cc1,inactive
21,Cc1cc(C)n(-c2cc(SCC(=O)N3CCCC3)ncn2)n1,inactive
22,COc1ccc(-c2ccc(C)c(NC(=O)c3cc4ccccc4oc3=O)c2)nn1,inactive
23,Cn1cccc(C(=O)Nc2ccc3c(c2)CCC(=O)N3)c1=O,inactive

row,SMILES,outcome
1,O=C(CCn1c(=O)oc2ccc(Cl)cc21)N1CCN(c2ccccc2Cl)CC1,inactive
2,COc1cccc(OCc2nc3c(C)cccc3[nH]2)c1,inactive
3,CCC(C)c1ccc(Cn2c(CO)nc3ccccc32)cc1 (centres undefined),inactive
4,CC(=O)c1cccc(NC(=O)CCCn2cnc(-c3ccc(F)cc3)cc2=O)c1,inactive
5,COCCn1c(SCc2nc(-c3ccc(Cl)cc3)no2)nc2cc3c(cc2c1=O)OCO3,inactive
6,CCOc1cc(C(=O)Nc2ccc3c(c2)N(C(C)=O)CCC3)cc(OCC)c1OCC,inactive
7,Cn1cnnc1SCc1cc(=O)c(OCC(=O)NCc2ccco2)co1,inactive
8,COC(=O)c1[nH]c(C)c(C(O)=C2C(=O)C(=O)N(CCCN(C)C)C2c2cccs2)c1C (centres undefined),inactive
9,O=C(Nc1nc(-c2cc3ccccc3o2)cs1)c1ccc(S(=O)(=O)N2CCOCC2)cc1,inactive
10,Cc1ccnc(Nc2cc(NCCNC(=O)Nc3cccc(Cl)c3)ncn2)c1,inactive
11,COc1cccc(NC(=O)CSc2ncc(S(=O)(=O)c3ccc(Cl)cc3)c(=O)[nH]2)c1,inactive
12,O=S(=O)(Cc1nc(-c2cccc(Cl)c2)no1)c1ccccc1,inactive
13,O=S(=O)(c1ccccc1F)N(CCc1cccs1)Cc1ccoc1,inactive
14,COc1ccc(Nc2c(C(=O)N3CCCCC3)cnc3nc(C)ccc23)cc1OC,inactive
15,O=S(=O)(NCCC(O)c1ccoc1)c1ccc(F)c(Cl)c1 (centres undefined),inactive
16,COC(=O)c1ccc2c(=O)n(CCC(=O)NCCN3CCCc4ccccc43)c(=S)[nH]c2c1,inactive
17,Cc1nc2sc(C)c(C)n2c(=O)c1NC(=O)c1ccccc1C(F)(F)F,inactive
18,COC(=O)Nc1nc2c(s1)CN(C(=O)c1cccc(C#N)c1)CC2,inactive
19,COc1cc(NC(=O)c2cnccn2)ccc1N1CCCC1=O,inactive
20,Cc1nn(-c2ccccc2)c(C)c1N1CCN(S(=O)(=O)c2cccs2)CC1,inactive
21,Cn1cccc1C(=O)N1CCN(Cc2nncn2-c2ccccc2F)CC1,inactive
22,Cc1cn2c3c(=O)n(C/C=C/c4ccccc4)c(=O)n(C)c3nc2n1-c1ccccc1O,inactive
23,CCCCN(C)C(=O)c1cc2c(=O)n3ccccc3nc2n1CCCOC,inactive

row,SMILES,outcome
1,COc1ccc(OC)c(S(=O)(=O)NCC(c2ccc(F)cc2)N2CCOCC2)c1 (centres undefined),inactive
2,CCOC(=O)c1cnn2ccc(NC(=O)c3cnn(-c4ccccc4)c3C)cc12,inactive
3,COc1ccc(C(O)CN2CCN(c3cccc(C)c3C)CC2)cc1 (centres undefined),inactive
4,Cc1cc(NC(=O)C2CCN(C(=O)C3(c4ccccc4)CCOCC3)CC2)no1,inactive
5,COc1cccc(C(=O)Oc2ccc(/C=C/c3ccccn3)cc2)c1,inactive
6,Nc1cc2cc(Br)ccc2cn1,inactive
7,COc1ncccc1C(=O)NCCn1nc(C2CC2)n(-c2ccccc2)c1=O,inactive
8,CCc1cc2c(=O)n(Cc3ccco3)c(SCc3cc(=O)[nH][nH]3)nc2s1,inactive
9,Cc1cc(N2CCN(CCO)CC2)n2nc(C(F)(F)F)c(-c3ccc(Cl)cc3)c2n1,inactive
10,CCOc1ccc(N(C)S(=O)(=O)c2ccsc2C(=O)NCCC2=CCCCC2)cc1,inactive
11,CCC(=O)Nc1cc(-c2ccco2)nn1-c1nc2c(c(=O)[nH]1)CCC2,inactive
12,O=C(CCC(=O)N1CC(c2nc(-c3cccs3)no2)C1)c1ccccc1,inactive
13,Cc1ccc(Cl)c(-n2nnc(C(=O)Nc3ccccc3Cl)c2C)c1,inactive
14,O=C(NCC(=O)N1CCN(c2cc(-n3cccc3)ncn2)CC1)c1ccccc1,inactive
15,O=C(Nc1ccc2c(c1)OCO2)Nc1ccccc1NC(=O)c1ccccc1F,inactive
16,O=S(=O)(NC1CCN(c2ccc(-c3ccccc3Cl)nn2)CC1)c1cccs1,inactive
17,O=C(CN1CCN(c2ccccc2F)C1=O)Nc1ccc(OC(F)(F)F)cc1,inactive
18,CCOC(=O)N1CCc2c(sc(NC(=O)c3ccc(C)c(C)c3)c2-c2nc3ccccc3s2)C1,inactive
19,Cc1nnc(NC(=O)C2CCN(c3ccc(-c4ccco4)nn3)CC2)s1,inactive
20,Cc1cc(-c2ccccc2)nc2cc(-c3nc(-c4cccs4)no3)nn12,inactive
21,CCCCCNC(=O)c1sc(-c2nnn(-c3ccc(F)cc3)c2C)nc1C,inactive
22,Cc1ccc2[nH]c3c(=O)n(CC(=O)N4CCN(c5cccc(C(F)(F)F)c5)CC4)cnc3c2c1,inactive
23,COc1ccc(NCCN2N=C(C)C(C)n3c2nc2c3c(=O)n(C)c(=O)n2C)cc1 (centres undefined),inactive
